Potency and affinity values are given separately. Results filed as inconclusive are left out. Entries that show only a call come without a potency. Activity calls are given as the source filed them.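 The calls were made as follows: active = compound whose fitted half-maximal inhibition concentration is at most triple the top dose in every replicate run; inconclusive = runs disagree, or flat partial inhibition, or poor curve fit; inactive = every run inactive: flat, opposite effect, or too weak.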

In this assay the target is Cyclin-dependent kinase 5 activator 1 (Homo sapiens) + Cyclin-dependent kinase 5 (Homo sapiens) (UniProt Q15078+Q00535). The assay is described as follows: human CDK5 activity blockade – biochemical, microfluidic mobility shift, dry powder, selectivity assay for GSK-3 alpha inhibitor project, dose response (AID 588430). As to conditions: CDK5-p25 kinase, Caliper mobility shift, peptide conversion; series mostly up to 35 µM.
Cyclin-dependent kinase 5 activator 1 (Homo sapiens) + Cyclin-dependent kinase 5 (Homo sapiens), sequence (Q00535 whole entry, looked up): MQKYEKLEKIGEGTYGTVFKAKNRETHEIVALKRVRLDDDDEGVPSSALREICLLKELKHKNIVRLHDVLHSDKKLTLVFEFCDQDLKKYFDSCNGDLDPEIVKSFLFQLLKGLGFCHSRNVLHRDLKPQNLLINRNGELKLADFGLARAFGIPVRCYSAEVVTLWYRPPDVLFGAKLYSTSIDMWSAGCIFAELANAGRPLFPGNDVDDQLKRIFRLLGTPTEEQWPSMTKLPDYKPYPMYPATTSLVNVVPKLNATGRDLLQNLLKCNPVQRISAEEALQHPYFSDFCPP
Cyclin-dependent kinase 5 activator 1 (Homo sapiens) + Cyclin-dependent kinase 5 (Homo sapiens), sequence (Q15078 whole entry, looked up): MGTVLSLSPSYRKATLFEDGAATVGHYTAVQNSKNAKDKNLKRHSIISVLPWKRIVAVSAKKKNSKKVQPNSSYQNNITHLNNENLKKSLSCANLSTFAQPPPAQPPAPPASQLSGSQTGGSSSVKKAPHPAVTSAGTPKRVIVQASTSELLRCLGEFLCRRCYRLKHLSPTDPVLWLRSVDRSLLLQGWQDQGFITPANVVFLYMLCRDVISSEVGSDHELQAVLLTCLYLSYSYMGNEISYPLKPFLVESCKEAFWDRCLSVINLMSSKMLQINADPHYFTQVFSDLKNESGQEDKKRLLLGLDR
As for `Fc1ccc(CSc2nnc(-c3ccncc3)o2)cc1`, the outcome was inactive.
Then `O=C(Nc1ccsc1C(=O)NC1CCCCC1)c1ccc(F)cc1`, with “inactive”; and `c1ccc(-c2nc(NCCCn3ccnc3)c3ccccc3n2)cc1`, with “inactive”.
Take `Nc1nc(NCCCN2CCOCC2)nc(Nc2cccc(Cl)c2)c1[N+](=O)[O-]`: the result was inactive.
To `CN(C)Cc1c(C(=O)N/N=C/c2ccncc2)nnn1-c1nonc1N` belongs “inactive”; to `COc1ccc(OC)c(/C=N/NC(=O)c2nnn(-c3nonc3N)c2-c2cccs2)c1`, “inactive”.
Then `Nc1nonc1-n1nnc(C(=O)N/N=C/c2ccccc2Cl)c1CN1CCOCC1`, with “inactive”; and `CCOC(=O)c1ccc2ncc(C(=O)OCC)c(Nc3ccc(N4CCOCC4)cc3)c2c1`, with “inactive”.

The values above are taken from PubChem BioAssay AID588430 (Broad Institute, 2011).
